# Experiments:
# Test in all cases: DAPPL (digital affinity profiling via proximity ligation, sequencing); 10 mM Tris-HCl pH 7.5, 50 mM NaCl, 1 mM DTT, 4% glycerol, room temperature, 30 min; GST-TFs on glutathione beads, 16-mer random dsDNA library, 0.1% formaldehyde crosslink after washing; high values mean tight binding
# FEV = molecular target: T1, FEV (Homo sapiens, UniProt Q99581 1-238); settings: protein: recombinant; tags: N-terminal GST; dsDNA, one strand shown
# T1 sequence: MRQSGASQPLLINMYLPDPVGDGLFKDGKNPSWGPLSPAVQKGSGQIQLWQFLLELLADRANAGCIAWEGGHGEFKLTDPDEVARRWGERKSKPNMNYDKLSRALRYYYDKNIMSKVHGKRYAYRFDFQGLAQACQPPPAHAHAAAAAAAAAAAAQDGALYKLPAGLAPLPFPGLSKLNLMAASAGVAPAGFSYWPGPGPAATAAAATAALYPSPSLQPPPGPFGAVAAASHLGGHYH
# Method in brief: (§1)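 In yeast, human transcription factors were expressed with a GST fusion, then pulled down on glutathione beads and given DNA barcodes. Pooled with a tag-only sample, they were exposed to 200 nmole of a 16-mer random double-stranded DNA library (Tris/NaCl/DTT/glycerol buffer, room temperature, 30 min), washed, crosslinked with 0.1% formaldehyde, proximity-ligated using BsaI/T4 ligase for 1 h at 37 °C, PCR-amplified and read on an Illumina NextSeq500. Each hexamer's frequency of reads for a factor, divided by the matching frequency for the tag-only sample, gives the binding signal.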
# ETV5 = ETV5 (Homo sapiens, UniProt P41161 1-510); settings: protein: recombinant; tags: N-terminal GST; dsDNA, one strand shown
# ETV5, sequence (P41161 whole entry): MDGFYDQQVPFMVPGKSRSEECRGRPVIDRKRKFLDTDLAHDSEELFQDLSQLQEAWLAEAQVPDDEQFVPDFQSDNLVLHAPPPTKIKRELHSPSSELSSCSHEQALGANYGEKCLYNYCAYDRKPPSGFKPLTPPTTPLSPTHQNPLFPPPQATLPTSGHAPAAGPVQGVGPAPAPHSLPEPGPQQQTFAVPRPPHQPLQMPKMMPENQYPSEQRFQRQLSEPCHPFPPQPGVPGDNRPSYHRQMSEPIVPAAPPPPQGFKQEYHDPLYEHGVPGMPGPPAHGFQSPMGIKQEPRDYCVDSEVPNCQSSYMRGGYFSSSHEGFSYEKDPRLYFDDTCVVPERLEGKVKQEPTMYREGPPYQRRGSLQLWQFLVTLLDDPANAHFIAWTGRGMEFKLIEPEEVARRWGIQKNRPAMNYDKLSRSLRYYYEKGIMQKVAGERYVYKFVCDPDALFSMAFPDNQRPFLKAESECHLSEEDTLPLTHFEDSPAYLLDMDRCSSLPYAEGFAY
# Method in brief: as §1
# HSF1 = HSF1 (Homo sapiens, UniProt Q00613 1-529); settings: protein: recombinant; tags: N-terminal GST; chain copies: 3; dsDNA, one strand shown
# HSF1, sequence (Q00613 whole entry): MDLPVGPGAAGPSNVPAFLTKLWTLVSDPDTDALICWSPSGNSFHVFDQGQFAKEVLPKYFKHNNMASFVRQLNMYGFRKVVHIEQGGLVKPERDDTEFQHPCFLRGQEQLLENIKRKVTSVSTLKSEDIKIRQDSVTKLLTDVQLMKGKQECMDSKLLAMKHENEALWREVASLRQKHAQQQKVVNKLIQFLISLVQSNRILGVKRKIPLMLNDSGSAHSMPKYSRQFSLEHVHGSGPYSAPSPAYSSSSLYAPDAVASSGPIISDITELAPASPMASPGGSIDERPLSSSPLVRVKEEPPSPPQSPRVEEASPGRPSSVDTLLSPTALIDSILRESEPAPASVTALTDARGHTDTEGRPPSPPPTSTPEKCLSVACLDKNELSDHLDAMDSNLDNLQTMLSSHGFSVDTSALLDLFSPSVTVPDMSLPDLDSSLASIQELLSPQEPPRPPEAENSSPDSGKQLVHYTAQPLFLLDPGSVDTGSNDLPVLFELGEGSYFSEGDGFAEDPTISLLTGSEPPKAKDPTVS
# Method in brief: as §1
# SPIC = molecular target: T2, SPIC (Homo sapiens, UniProt Q8N5J4 1-248); settings: protein: recombinant; tags: N-terminal GST; dsDNA, one strand shown
# T2 sequence: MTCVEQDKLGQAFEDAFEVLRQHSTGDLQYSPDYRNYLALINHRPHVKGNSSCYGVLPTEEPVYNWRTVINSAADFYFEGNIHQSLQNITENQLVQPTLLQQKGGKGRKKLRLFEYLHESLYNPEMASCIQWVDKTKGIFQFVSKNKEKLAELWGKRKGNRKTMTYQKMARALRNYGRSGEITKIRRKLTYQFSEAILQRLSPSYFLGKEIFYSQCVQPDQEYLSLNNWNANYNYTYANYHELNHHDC
# Method in brief: as §1
# ELF4 = ELF4 (Homo sapiens, UniProt Q99607 1-663); settings: protein: recombinant; tags: N-terminal GST; dsDNA, one strand shown
# ELF4, sequence (Q99607 whole entry): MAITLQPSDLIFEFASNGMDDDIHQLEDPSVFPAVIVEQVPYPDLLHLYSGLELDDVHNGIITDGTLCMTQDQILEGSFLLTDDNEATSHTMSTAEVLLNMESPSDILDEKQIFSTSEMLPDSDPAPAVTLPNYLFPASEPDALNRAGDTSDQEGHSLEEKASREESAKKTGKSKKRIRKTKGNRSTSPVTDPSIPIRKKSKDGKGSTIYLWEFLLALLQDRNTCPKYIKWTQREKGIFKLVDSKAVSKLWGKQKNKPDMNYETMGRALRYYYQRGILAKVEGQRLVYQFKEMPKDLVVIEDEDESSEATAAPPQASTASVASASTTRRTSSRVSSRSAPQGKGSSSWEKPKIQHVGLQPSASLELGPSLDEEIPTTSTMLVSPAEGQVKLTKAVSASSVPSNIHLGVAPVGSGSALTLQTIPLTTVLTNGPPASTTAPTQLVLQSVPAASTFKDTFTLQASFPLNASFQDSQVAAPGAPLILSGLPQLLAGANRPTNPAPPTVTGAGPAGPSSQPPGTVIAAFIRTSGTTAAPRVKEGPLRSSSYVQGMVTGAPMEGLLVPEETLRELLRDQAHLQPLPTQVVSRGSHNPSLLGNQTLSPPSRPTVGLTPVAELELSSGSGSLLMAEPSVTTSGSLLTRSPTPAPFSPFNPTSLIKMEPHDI
# Method in brief: as §1
# ELK4 = molecular target: T3, ELK4 (Homo sapiens, UniProt P28324-2 1-405); settings: protein: recombinant; tags: N-terminal GST; dsDNA, one strand shown
# T3 sequence: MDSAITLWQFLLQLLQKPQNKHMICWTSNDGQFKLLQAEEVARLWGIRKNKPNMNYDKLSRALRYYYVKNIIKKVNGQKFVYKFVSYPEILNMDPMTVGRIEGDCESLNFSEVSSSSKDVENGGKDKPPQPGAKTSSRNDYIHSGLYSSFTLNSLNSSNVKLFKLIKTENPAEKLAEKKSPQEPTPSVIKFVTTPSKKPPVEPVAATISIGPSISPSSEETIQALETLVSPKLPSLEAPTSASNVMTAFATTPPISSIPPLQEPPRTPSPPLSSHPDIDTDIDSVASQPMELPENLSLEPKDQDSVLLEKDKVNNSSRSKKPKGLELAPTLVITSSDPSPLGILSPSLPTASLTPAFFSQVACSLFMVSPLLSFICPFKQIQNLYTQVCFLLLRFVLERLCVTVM
# Method in brief: as §1
# ETV2 = molecular target: T4, ETV2 (Homo sapiens, UniProt O00321 1-342); settings: protein: recombinant; tags: N-terminal GST; dsDNA, one strand shown
# T4 sequence: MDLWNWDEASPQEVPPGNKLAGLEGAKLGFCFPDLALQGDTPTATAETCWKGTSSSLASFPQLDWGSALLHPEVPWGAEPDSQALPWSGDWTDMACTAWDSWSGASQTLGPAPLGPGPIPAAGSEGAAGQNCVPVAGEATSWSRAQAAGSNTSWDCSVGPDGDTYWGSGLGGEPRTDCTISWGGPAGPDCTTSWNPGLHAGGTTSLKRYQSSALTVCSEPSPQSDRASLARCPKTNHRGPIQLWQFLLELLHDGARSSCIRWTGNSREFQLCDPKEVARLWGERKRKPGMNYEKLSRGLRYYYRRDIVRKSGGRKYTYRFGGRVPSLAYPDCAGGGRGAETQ
# Method in brief: as §1
# ELF3 = molecular target: T5, ELF3 (Homo sapiens, UniProt P78545 1-371); settings: protein: recombinant; tags: N-terminal GST; dsDNA, one strand shown
# T5 sequence: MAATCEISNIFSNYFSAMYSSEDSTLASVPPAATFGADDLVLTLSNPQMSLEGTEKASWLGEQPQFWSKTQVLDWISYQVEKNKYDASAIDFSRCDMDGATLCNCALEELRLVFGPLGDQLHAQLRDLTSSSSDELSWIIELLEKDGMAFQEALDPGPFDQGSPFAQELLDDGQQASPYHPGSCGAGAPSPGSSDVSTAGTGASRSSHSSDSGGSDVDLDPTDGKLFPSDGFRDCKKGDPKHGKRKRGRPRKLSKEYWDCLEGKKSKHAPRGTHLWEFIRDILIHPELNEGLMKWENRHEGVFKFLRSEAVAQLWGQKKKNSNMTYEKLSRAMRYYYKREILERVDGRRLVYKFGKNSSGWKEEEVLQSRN
# Method in brief: as §1
# CRX = CRX (Homo sapiens, UniProt O43186 1-299); settings: protein: recombinant; tags: N-terminal GST; dsDNA, one strand shown
# CRX, sequence (O43186 whole entry): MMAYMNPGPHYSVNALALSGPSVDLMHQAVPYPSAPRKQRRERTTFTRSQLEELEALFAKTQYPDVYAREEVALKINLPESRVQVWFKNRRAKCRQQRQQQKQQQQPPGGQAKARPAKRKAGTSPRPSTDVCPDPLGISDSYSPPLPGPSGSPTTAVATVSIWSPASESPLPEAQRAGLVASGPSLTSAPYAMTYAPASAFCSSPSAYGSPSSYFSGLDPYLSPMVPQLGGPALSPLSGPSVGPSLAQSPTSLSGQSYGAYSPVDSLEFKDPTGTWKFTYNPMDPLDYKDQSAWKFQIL
# Method in brief: as §1
# ETV1 = ETV1 (Homo sapiens, UniProt P50549 1-477); settings: protein: recombinant; tags: N-terminal GST; dsDNA, one strand shown
# ETV1, sequence (P50549 whole entry): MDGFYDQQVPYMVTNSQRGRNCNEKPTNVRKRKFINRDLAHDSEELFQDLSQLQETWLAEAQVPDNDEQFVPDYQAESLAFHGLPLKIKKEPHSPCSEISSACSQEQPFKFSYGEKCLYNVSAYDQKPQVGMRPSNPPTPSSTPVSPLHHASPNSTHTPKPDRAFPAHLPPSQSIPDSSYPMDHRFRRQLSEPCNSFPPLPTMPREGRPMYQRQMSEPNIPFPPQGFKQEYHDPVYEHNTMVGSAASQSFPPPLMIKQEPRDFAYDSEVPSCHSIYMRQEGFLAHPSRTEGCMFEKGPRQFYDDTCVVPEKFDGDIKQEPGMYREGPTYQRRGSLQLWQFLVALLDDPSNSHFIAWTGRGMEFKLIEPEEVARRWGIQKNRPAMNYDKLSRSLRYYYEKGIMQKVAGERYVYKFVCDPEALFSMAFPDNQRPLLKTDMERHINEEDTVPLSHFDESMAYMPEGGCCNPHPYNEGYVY
# Method in brief: as §1
# ERF = molecular target: T6, ERF (Homo sapiens, UniProt P50548 1-548); settings: protein: recombinant; tags: N-terminal GST; dsDNA, one strand shown
# T6 sequence: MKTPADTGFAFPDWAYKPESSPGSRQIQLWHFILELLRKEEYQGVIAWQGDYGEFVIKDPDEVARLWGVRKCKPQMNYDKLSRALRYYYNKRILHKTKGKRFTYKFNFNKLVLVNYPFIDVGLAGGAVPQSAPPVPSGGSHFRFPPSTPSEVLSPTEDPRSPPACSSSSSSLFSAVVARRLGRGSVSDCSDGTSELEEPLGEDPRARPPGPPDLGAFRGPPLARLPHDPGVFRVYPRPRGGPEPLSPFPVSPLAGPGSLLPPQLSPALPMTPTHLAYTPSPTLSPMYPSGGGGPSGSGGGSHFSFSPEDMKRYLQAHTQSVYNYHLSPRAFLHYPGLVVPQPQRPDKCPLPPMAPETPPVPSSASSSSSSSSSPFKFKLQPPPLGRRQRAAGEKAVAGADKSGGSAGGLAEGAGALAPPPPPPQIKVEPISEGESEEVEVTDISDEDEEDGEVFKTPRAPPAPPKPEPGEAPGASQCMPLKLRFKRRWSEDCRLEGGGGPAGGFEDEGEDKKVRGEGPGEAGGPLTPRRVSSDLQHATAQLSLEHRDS
# Method in brief: as §1
# ETV3L = molecular target: T7, ETV3L (Homo sapiens, UniProt Q6ZN32 1-361); settings: protein: recombinant; tags: N-terminal GST; dsDNA, one strand shown
# T7 sequence: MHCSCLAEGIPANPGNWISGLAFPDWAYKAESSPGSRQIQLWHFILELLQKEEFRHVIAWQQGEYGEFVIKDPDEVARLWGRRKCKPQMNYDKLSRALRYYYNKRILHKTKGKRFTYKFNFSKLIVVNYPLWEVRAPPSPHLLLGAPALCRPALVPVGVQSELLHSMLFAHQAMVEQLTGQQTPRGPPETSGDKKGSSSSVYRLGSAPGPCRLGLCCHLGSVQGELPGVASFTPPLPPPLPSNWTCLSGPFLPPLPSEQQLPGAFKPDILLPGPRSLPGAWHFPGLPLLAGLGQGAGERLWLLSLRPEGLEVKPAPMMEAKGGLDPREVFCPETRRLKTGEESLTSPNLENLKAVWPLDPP
# Method in brief: as §1
# ETS2 = molecular target: T8, ETS2 (Homo sapiens, UniProt P15036 1-469); settings: protein: recombinant; tags: N-terminal GST; dsDNA, one strand shown
# T8 sequence: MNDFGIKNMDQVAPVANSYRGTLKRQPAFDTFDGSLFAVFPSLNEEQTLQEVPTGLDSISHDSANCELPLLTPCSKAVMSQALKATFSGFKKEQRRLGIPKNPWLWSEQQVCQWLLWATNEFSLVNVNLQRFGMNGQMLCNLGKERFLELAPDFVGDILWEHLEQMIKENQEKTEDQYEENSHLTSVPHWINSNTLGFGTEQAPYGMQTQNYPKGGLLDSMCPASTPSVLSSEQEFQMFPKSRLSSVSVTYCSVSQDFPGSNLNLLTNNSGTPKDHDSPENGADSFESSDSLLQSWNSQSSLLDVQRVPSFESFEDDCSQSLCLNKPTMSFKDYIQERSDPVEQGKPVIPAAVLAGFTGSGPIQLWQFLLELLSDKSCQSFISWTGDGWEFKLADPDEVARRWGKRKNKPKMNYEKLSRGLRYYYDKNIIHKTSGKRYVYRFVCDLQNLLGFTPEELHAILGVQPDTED
# Method in brief: as §1
# SPDEF = molecular target: T9, SPDEF (Homo sapiens, UniProt O95238 1-335); settings: protein: recombinant; tags: N-terminal GST; dsDNA, one strand shown
# T9 sequence: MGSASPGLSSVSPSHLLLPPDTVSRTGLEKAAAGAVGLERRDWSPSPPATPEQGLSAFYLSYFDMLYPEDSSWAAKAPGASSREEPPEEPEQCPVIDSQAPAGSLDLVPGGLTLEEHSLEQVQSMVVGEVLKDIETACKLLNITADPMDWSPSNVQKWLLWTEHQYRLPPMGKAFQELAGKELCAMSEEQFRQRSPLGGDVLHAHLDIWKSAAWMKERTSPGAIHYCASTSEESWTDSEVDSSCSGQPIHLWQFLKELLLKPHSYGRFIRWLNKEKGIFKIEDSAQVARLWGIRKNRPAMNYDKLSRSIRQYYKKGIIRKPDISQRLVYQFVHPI
# Method in brief: as §1
# ETV7 = molecular target: T10, ETV7 (Homo sapiens, UniProt Q9Y603 1-341); settings: protein: recombinant; tags: N-terminal GST; dsDNA, one strand shown
# T10 sequence: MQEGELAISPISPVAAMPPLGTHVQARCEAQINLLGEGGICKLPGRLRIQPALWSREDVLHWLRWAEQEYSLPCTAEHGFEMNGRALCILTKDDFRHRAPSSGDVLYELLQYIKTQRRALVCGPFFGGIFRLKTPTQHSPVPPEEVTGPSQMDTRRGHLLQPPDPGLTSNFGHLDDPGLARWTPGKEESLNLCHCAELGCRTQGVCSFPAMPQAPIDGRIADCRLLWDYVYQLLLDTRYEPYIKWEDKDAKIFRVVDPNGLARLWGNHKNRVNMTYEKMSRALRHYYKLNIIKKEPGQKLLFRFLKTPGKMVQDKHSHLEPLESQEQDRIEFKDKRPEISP
# Method in brief: as §1
# ELF5 = molecular target: T11, ELF5 (Homo sapiens, UniProt Q9UKW6-2 1-255); settings: protein: recombinant; tags: N-terminal GST; dsDNA, one strand shown
# T11 sequence: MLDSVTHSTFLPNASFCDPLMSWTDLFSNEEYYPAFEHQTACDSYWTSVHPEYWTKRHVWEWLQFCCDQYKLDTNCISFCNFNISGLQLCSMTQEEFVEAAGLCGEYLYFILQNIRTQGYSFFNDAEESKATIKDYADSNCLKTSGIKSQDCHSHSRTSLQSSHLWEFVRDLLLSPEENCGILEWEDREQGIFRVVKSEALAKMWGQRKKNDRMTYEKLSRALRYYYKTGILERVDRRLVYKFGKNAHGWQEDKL
# Method in brief: as §1
# ETV3 = molecular target: T12, ETV3 (Homo sapiens, UniProt P41162-2 1-143); settings: protein: recombinant; tags: N-terminal GST; dsDNA, one strand shown
# T12 sequence: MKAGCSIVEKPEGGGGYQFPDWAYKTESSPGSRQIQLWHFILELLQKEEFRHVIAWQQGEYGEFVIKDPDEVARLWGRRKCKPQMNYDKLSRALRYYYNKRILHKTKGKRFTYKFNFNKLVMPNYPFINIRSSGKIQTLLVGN
# Method in brief: as §1
# ETV6 = ETV6 (Homo sapiens, UniProt P41212 1-452); settings: protein: recombinant; tags: N-terminal GST; dsDNA, one strand shown
# ETV6, sequence (P41212 whole entry): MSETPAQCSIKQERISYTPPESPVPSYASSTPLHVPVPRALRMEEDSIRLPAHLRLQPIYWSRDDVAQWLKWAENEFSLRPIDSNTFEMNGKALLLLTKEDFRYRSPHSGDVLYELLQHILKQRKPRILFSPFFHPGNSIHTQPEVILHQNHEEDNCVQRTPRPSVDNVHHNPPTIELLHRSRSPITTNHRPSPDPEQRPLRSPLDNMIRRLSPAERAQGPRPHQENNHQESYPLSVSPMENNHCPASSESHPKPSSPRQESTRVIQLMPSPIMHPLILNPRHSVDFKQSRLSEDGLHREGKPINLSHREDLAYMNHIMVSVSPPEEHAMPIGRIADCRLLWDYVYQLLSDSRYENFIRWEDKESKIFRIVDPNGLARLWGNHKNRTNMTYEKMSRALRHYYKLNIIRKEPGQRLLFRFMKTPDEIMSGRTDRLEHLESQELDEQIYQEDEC
# Method in brief: as §1
sequence,measurement,setting,value
GATGTT,binding signal,FEV,"1.22 fold enrichment (6-mer frequency, TF over GST control)"
same,binding signal,ETV5,"1.31 fold enrichment (6-mer frequency, TF over GST control)"
same,binding signal,HSF1,"1.18 fold enrichment (6-mer frequency, TF over GST control)"
same,binding signal,SPIC,"1.39 fold enrichment (6-mer frequency, TF over GST control)"
same,binding signal,ELF4,"1.22 fold enrichment (6-mer frequency, TF over GST control)"
same,binding signal,ELK4,"1.16 fold enrichment (6-mer frequency, TF over GST control)"
same,binding signal,ETV2,"1.21 fold enrichment (6-mer frequency, TF over GST control)"
same,binding signal,ELF3,"1.22 fold enrichment (6-mer frequency, TF over GST control)"
same,binding signal,CRX,"1.08 fold enrichment (6-mer frequency, TF over GST control)"
same,binding signal,ETV1,"1.25 fold enrichment (6-mer frequency, TF over GST control)"
same,binding signal,ERF,"1.24 fold enrichment (6-mer frequency, TF over GST control)"
same,binding signal,ETV3L,"1.31 fold enrichment (6-mer frequency, TF over GST control)"
same,binding signal,ETS2,"1.24 fold enrichment (6-mer frequency, TF over GST control)"
same,binding signal,SPDEF,"1.51 fold enrichment (6-mer frequency, TF over GST control)"
same,binding signal,ETV7,"1.21 fold enrichment (6-mer frequency, TF over GST control)"
same,binding signal,ELF5,"1.32 fold enrichment (6-mer frequency, TF over GST control)"
same,binding signal,ETV3,"1.34 fold enrichment (6-mer frequency, TF over GST control)"
same,binding signal,ETV6,"1.3 fold enrichment (6-mer frequency, TF over GST control)"

# Reference: PMC7862700, “An all-to-all approach to the identification of sequence-specific readers for epigenetic DNA modifications on cytosine”
